Eight compounds from ChEMBL document CHEMBL3988442, “University of Dundee, Small-Polar-MMV Screening Library” (2021) can be followed below.

Parameters in all cases: scale not given: direction of the effect not stated beside the values
For assay [1], the target named is Protein translocase subunit SecA (Escherichia coli (strain K12)) (UniProt P10408). In words: Assay to Identify E. coli SecA ATPase Inhibitors. In kind it is functional. To be noted: 30 µM.
In assay [2] the target is T1, Ubiquitin-activating enzyme e1, putative (Leishmania donovani (strain BPK282A1)) (UniProt E9BSI1).
T1 sequence (whole entry): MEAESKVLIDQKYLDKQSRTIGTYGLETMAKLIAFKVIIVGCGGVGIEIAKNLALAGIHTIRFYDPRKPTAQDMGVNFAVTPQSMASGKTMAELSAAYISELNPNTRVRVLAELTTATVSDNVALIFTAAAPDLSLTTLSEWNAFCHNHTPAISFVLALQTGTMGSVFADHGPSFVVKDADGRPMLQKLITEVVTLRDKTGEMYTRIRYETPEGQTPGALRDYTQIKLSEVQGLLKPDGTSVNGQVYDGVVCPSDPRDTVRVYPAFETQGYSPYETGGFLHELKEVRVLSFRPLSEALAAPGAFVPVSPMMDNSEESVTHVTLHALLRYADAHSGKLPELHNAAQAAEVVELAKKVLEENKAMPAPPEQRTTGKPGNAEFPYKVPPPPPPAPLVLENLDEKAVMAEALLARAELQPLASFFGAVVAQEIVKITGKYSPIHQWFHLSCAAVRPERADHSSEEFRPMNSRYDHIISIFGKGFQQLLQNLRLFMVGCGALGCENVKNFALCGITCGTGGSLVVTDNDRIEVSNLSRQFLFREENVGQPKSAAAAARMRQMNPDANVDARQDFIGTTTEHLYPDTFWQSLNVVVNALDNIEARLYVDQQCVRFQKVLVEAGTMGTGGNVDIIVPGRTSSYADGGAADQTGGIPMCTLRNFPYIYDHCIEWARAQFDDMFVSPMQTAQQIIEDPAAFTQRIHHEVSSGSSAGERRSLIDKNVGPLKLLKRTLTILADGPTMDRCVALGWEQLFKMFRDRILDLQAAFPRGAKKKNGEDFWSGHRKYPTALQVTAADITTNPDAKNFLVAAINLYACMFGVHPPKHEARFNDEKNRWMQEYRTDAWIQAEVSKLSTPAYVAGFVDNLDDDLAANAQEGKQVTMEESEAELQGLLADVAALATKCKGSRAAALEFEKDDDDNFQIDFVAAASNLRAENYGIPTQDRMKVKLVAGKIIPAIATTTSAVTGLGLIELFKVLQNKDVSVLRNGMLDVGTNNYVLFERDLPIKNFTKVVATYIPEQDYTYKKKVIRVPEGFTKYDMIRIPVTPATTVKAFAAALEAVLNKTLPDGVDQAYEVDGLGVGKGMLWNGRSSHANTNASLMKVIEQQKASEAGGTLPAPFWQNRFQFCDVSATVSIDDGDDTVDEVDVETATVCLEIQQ
The experiment in a line: Leishmania donovani Ubiquitin Activating Enzyme (LdE1). The note with it: 30 µM. In kind it is functional.

The target in assay [3] is AMP-activated protein kinase, AMPK (Homo sapiens) (UniProt P54646+O43741+P54619+Q9UGJ0+Q9Y478+Q13131+Q9UGI9). In words: AMP-dependent Kinase enzyme assay. An in vitro enzyme assay that detects ADP turnover that is directly proportional to AMPK activity. This uses naive AMPK that is activated during the assay with MK-8722. Format: functional. The note with it: 30 µM.
Assay [4] deals with Sialic acid-binding Ig-like lectin 9 (Homo sapiens) (UniProt Q9Y336). The experiment in a line: Hs-Siglec9 ALPHAscreen SOP 20170721. The note with it: 10 µM. (In general: Bead proximity is the source of the signal in Alpha formats.)
Sequence of Sialic acid-binding Ig-like lectin 9 (Homo sapiens) (Q9Y336 whole entry): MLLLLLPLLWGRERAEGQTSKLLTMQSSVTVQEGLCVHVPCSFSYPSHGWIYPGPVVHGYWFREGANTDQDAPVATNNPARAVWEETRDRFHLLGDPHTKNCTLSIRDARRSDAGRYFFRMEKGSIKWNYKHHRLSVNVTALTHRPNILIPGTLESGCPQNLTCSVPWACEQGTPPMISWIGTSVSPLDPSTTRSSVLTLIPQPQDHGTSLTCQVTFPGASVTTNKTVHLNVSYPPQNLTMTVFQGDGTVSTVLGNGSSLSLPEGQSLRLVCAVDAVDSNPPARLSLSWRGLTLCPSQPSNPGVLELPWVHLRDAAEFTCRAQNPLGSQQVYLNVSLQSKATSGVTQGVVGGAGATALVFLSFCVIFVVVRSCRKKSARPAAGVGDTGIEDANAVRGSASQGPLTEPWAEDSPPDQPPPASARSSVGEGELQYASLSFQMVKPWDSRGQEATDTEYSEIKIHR
A further assay has as its system Trypanosoma cruzi. The experiment in a line: Trypanosoma cruzi phosphomannomutase and mannose-1-phosphate guanylyltransferase assay. In kind it is functional. To be noted: 10 µM.
In assay [5] the target is T2, Arginase-2, mitochondrial (Homo sapiens) (UniProt P78540).
T2 sequence (whole entry): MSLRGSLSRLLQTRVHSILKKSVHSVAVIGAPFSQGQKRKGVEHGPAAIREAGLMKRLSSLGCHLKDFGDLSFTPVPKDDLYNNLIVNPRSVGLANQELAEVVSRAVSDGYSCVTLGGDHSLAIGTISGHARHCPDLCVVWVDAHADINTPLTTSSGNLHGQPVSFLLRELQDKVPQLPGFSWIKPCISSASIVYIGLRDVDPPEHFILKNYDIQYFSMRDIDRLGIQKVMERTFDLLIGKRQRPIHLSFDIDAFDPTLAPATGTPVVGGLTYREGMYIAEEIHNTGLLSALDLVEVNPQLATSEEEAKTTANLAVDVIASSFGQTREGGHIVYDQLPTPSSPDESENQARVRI
The experiment in a line: in vitro enzyme assay to detect the production of urea directly proportional to the activity of Arginase II. Further: in the data most compounds retested in dose-response had high values. In kind it is functional. The note with it: 33.3 µM.

In assay [6] the target is T3, Proteasome subunit beta (Trypanosoma cruzi) (UniProt O96673).
T3 sequence (whole entry): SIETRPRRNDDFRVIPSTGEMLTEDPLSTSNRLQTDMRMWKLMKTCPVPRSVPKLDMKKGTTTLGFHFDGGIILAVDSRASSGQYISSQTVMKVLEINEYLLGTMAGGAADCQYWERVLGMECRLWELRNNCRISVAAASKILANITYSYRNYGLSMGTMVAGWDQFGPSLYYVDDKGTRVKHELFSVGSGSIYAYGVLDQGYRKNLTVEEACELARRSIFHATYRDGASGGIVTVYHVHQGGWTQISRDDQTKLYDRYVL
In words: Trypanosoma cruzi proteasome chymotrypsin-like activity (TcProtChymo) assay. Further: in the data most compounds retested in dose-response had high values. In kind it is functional. The note with it: 9.37 µM.

The species named for another assay is Homo sapiens. In words: To identify inhibition of the IFN signalling (Jak-Stat) pathway via expression of an eGFP reporter gene under the control of an IFN-stimulated response element (ISRE) containing MxA promoter. In kind it is functional. The note with it: 30 µM. On the technique in general: Reporter assays use an easily measured gene product as a stand-in for the process of interest.

For assay [7], the target named is T4, Tyrosyl-tRNA synthetase, putative (Trypanosoma cruzi (strain CL Brener)) (UniProt Q4DSP6).
T4 sequence (whole entry): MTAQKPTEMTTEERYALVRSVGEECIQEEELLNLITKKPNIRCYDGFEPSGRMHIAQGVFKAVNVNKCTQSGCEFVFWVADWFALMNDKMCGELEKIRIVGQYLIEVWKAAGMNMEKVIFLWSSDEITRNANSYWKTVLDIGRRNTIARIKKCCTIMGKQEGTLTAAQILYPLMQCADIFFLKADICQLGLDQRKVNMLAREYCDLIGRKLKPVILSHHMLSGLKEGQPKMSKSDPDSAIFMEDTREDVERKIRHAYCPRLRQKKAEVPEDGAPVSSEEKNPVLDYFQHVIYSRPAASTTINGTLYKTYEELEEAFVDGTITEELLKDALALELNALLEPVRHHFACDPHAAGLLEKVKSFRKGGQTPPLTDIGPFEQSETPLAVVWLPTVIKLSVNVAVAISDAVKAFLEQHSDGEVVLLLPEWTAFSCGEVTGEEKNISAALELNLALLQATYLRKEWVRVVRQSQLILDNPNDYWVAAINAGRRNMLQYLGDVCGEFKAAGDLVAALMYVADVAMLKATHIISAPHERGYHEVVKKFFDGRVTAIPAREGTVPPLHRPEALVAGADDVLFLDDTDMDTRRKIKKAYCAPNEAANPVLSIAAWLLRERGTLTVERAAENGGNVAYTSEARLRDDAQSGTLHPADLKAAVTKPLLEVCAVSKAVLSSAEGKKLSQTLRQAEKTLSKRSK
The experiment in a line: Trypanosoma cruzi tyrosyl tRNA synthetase (TcYRS) _High Tyrosine SOP. Further: in the data most compounds retested in dose-response had high values. In kind it is functional. To be noted: 30 µM.

In assay [8] the target is T4, Tyrosyl-tRNA synthetase, putative (Trypanosoma cruzi (strain CL Brener)). In words: Trypanosoma cruzi tyrosyl tRNA synthetase (TcYRS) SOP. In kind it is functional. To be noted: 30 µM.
Assay [9] deals with Chromo domain-containing protein 1 (Saccharomyces cerevisiae (strain ATCC 204508 / S288c) (Baker's yeast)) (UniProt P32657). The experiment in a line: ScCHD-1 Enzyme Inhibition Assay. Further: in the data most compounds retested in dose-response had high values. Format: functional. The note with it: 30 µM.
Sequence of Chromo domain-containing protein 1 (Saccharomyces cerevisiae (strain ATCC 204508 / S288c) (Baker's yeast)) (P32657 whole entry, the tested form may be a part): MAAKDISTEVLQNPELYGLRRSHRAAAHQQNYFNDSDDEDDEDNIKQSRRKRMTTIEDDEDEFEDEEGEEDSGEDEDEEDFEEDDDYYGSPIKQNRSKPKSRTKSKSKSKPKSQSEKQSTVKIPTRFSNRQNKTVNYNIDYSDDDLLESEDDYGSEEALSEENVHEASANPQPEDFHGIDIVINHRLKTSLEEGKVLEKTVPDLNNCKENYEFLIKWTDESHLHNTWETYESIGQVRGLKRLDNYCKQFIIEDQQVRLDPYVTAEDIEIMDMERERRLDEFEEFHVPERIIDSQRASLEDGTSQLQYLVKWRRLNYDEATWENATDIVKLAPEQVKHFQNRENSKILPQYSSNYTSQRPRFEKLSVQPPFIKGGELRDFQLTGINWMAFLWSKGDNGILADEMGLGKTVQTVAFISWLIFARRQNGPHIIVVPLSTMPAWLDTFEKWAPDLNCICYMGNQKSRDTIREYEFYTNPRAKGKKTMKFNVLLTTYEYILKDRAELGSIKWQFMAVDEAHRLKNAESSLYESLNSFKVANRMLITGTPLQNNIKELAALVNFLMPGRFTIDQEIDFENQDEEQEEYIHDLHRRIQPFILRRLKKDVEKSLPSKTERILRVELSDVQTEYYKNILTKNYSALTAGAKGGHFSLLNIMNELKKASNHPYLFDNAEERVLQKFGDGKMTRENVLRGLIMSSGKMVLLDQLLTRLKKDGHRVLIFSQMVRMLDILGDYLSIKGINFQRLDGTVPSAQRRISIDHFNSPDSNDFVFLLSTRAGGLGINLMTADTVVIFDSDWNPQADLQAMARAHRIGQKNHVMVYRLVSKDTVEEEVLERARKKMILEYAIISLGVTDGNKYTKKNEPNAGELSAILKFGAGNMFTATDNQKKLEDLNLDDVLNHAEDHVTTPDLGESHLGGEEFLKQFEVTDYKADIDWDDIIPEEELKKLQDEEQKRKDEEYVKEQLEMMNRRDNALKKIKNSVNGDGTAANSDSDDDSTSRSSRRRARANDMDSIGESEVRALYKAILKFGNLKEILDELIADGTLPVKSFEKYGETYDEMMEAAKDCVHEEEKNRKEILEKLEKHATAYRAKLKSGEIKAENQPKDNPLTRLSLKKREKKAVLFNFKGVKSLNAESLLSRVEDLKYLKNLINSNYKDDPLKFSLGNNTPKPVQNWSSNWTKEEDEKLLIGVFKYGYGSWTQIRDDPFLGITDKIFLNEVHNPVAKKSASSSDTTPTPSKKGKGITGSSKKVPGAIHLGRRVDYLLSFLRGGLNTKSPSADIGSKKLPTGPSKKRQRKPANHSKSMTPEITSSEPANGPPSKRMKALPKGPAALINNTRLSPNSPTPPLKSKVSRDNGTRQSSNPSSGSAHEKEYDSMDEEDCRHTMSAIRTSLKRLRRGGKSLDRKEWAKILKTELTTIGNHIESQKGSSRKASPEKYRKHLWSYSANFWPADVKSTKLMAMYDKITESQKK

For some of these results: Potency and affinity values are given separately.

Sequence of Protein translocase subunit SecA (Escherichia coli (strain K12)) (P10408 whole entry): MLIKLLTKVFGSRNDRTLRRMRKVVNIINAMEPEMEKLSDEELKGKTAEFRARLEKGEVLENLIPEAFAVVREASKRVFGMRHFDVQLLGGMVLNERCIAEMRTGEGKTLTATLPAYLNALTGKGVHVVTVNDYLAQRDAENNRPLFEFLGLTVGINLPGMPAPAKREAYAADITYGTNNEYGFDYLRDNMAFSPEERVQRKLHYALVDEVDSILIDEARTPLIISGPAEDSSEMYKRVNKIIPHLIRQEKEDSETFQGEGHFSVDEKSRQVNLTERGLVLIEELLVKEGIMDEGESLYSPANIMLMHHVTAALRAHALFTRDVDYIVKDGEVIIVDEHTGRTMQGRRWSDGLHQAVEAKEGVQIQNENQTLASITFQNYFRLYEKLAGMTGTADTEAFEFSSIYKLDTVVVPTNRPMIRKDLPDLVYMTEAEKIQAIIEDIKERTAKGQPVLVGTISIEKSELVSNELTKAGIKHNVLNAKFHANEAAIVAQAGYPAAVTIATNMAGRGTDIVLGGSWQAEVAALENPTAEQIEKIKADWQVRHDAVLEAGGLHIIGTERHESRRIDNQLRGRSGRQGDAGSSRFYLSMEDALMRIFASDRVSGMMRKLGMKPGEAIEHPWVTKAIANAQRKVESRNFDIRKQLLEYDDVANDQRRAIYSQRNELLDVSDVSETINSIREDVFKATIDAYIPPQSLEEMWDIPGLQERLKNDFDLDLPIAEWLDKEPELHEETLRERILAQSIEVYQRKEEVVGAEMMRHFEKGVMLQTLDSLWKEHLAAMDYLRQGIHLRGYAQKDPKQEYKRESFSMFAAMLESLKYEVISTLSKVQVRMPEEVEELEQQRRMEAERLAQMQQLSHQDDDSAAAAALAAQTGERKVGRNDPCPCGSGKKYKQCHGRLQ

With `c1ccc(CN2CCc3ncnc(-c4ccsc4)c3CC2)nc1`, the Percent Effect in [1] was -4.91%; in assay [2], 0%; in [3], 2.79%; in assay [4] it was 8.34%; in the assay with Trypanosoma cruzi it was -2.83%; in [5] it was 5.41%. In addition, the Percent Effect in assay [6] was 22.7%; in the assay filed under Homo sapiens it was -21%; in assay [7], 2.16%; in [8] it was 7.69%; in assay [9], 3.65%.

Regarding `NC(=O)NCC(=O)N1C[C@H]2CC[C@@H]1CN(C1Cc3ccccc3C1)C2`, the Percent Effect was -3.92% in assay [1]; 10.8% in assay [2]; -25.8% in assay [3]; 17.9% in [4]; -0.88% with Trypanosoma cruzi; -3.23% in assay [5]. Also, the Percent Effect in [6] is 14%; in the assay listed under Homo sapiens, 3.96%; in [7] it was 5.38%; in assay [8] it was 13.6%; in [9] it was -4.63%.

Regarding `Cc1cnc2n1CCN(C)C21CCN(C(=O)CC(C)C)CC1`, the Percent Effect is -2.76% in [1]; 8% in assay [2]; 2.31% in assay [3]; 1.76% in [4]; -5.21% with Trypanosoma cruzi; -26.3% in assay [5]. The Percent Effect in [6] was 8.38%; in the assay listed under Homo sapiens, -3.36%; in [7], -1.04%; in assay [8], 15%; in assay [9], -7.37%.

As for `CCc1noc(CNc2cc(F)ccc2OCC2CCCO2)n1` (stereo not drawn), the Percent Effect in assay [1] was -0.224%; in assay [2], -2.7%; in [3], -4.16%; in assay [4], 1.82%; in the assay on Trypanosoma cruzi, -4.83%; in assay [5] it was -0.476%. Further, the Percent Effect in assay [6] is 11.9%; in the assay listed under Homo sapiens it was 2.67%; in assay [7] it was -0.529%; in assay [8], 0%; in [9], -1.43%.

With `CC(C)c1ccc(-c2nnn(CCNS(C)(=O)=O)n2)cc1`, the Percent Effect in assay [1] was -4.75%; in assay [2], 2.74%; in [3] it was 0.921%; in assay [4], 2.29%; with Trypanosoma cruzi, 4.96%; in [5], -2%. For the same compound, the Percent Effect is 4.71% in assay [6]; -14% in the assay listed under Homo sapiens; -4.17% in [7]; 8.64% in assay [8]; -0.501% in assay [9].

As for `Cc1ncnc2c1CCN(Cc1ccccn1)CC2`, the Percent Effect in [1] is -2.86%; in [2] it was -2.74%; in assay [3], -0.577%; in assay [4] it was 1.97%; with Trypanosoma cruzi it was -3.57%; in assay [5], -0.798%. Also, the Percent Effect in assay [6] is 1.46%; in the assay listed under Homo sapiens, -16.5%; in assay [7], 3.12%; in assay [8] it was -1.24%; in [9] it was 5.72%.

Turning to `O=C(c1ccoc1)N1CCCn2cnc(COCC3CC3)c2C1`, the Percent Effect was -3.46% in [1]; 13.5% in assay [2]; 6.15% in [3]; -4.88% in [4]; 1.07% in the assay on Trypanosoma cruzi; 9.24% in assay [5]. The Percent Effect in assay [6] is 22.1%; in the assay filed under Homo sapiens, 0.302%; in [7], 2.16%; in assay [8], 15.4%; in assay [9], -0.464%.

On to `COc1ccc(C2=CCN(C(=O)CN(C)Cc3ccoc3)CC2)cc1`, for which the Percent Effect is -6.75% in assay [1]; 7.59% in assay [2]; -2.65% in assay [3]; 5.81% in assay [4]; 11.6% in the assay with Trypanosoma cruzi; -5.32% in assay [5]. For the same compound, the Percent Effect in assay [6] was 10.4%; in the assay filed under Homo sapiens, 28.5%; in [7], 8.37%; in assay [8], 21.5%; in assay [9], -11.7%.
